Data taken from PubChem BioAssay (NCI).
About 83,000 compounds went through this panel and 20% of them were active in at least one assay; those are over-represented in the sample as a whole.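 Cell lines were cultured in 96-well plates, exposed to a single compound concentration, and assessed for percent growth 48 hours later.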 Calls of active or inactive are those of the source. Rule for the calls: active = growth percent below 10; inactive = the rest.

Tests used:
Assay in all cases: NCI-60 one-dose screen, 48 h (100 = growth as untreated, 0 = no growth, -100 = all killed)
Conditions in all cases: 10 µM unless noted
[1] = test system: T-47D breast
[2] = test system: BT-549 breast
[3] = test system: MDA-MB-435 melanoma
[4] = test system: SW-620 colon
[5] = test system: MCF7 breast
[6] = test system: HCT-116 colon
[7] = test system: HCC-2998 colon
[8] = test system: KM12 colon

Measured: growth

Cc1cc2c(C(C)C)c(O)c(O)c(/C=N/O)c2c(O)c1-c1c(C)cc2c(C(C)C)c(O)c(O)c(/C=N/O)c2c1O
inactive: [1] 10.2% | [2] 23.8% | [3] 37.4% | [4] 23.2% | [5] 15.3% | [6] 18% | [7] 16.1% | [8] 26%

COC12C=C/C(=C(/C(=O)OCc3ccccn3)C(=O)CCCCCCCCC3(OC)C=C/C(=C(/C(=O)OCc4ccccn4)C(=O)CCCCCCCC1)O3)O2
active: [2] -26.9% | [3] -23.6% | [4] 8.34% | [5] -0.915% | [6] -59.7% | [7] -82.6% | [8] -76.2%
inactive: [1] 18.5%

CCOC(=O)/C=C1\S/C(=N\Nc2cc(=O)[nH]c3ccc(OC)cc23)N(c2ccccc2)C1=O
inactive: [1] 73.6% | [2] 99.6% | [3] 97% | [4] 95.3% | [5] 69.4% | [6] 93.9% | [7] 115% | [8] 91.8%

Cc1ccc(NC(=O)c2ccc(Nc3ncnc4c3cnn4-c3cccc(F)c3)cc2)cc1
inactive: [1] 92.6% | [2] 99.7% | [3] 100% | [4] 101% | [5] 96.5% | [6] 101% | [7] 107% | [8] 102%

CNC(=O)c1cc(Oc2ccc3nc(NC(=O)Nc4ccc(F)cc4F)sc3c2)ccn1
inactive: [1] 56.5% | [2] 100% | [3] 62.5% | [4] 99.9% | [5] 66.8% | [6] 20.7% | [7] 88.1% | [8] 72.6%

C=CCOC(=O)C1=C(C)N(CC)C(=O)N(CC)C1c1c(Cl)n(C)c2ccccc12 (stereo not given)
inactive: [1] 87.6% | [2] 89.9% | [3] 89.1% | [4] 84.6% | [5] 79% | [6] 85.8% | [7] 78% | [8] 68.6%

COC(=O)c1nc(-c2ccc(C)cc2)oc1N1CCOCC1
inactive: [1] 87.3% | [2] 87.1% | [3] 103% | [4] 99.7% | [5] 83% | [6] 97.8% | [7] 104% | [8] 104%

Cc1nc2c(c(-c3ccccc3)n1)Cc1c(ccc3ccccc13)O2
inactive: [1] 84.6% | [2] 90% | [3] 119% | [4] 96.4% | [5] 89.1% | [6] 90.6% | [7] 111% | [8] 89.1%

c1ccc(-c2cn3nc(-c4c[nH]c5ccccc45)sc3n2)cc1
inactive: [1] 62.6% | [2] 91.3% | [3] 26.5% | [4] 73.5% | [5] 59.1% | [6] 84.2% | [7] 89.6% | [8] 58.3%

CC1=C(C(=O)OCc2ccccc2)C(c2ccc3c(c2)OCO3)n2c(nc3ccccc32)N1 (stereo not given)
inactive: [1] 40.9% | [2] 50.5% | [4] 17.6% | [5] 20.6% | [6] 18.8% | [7] 56.4% | [8] 17.3%
active: [3] -35.4%

C#C[C@]1(O)CC[C@H]2[C@@H]3CC=C4c5sc(-c6ccccc6)nc5CC[C@]4(C)[C@H]3CC[C@@]21C
inactive: [1] 92.7% | [2] 86.2% | [3] 93.6% | [4] 89.9% | [5] 51.2% | [6] 78.2% | [7] 97.4% | [8] 78.9%

COc1cc(/C=C/C(=O)c2ccc(-n3cc(CN4CCN(c5cc6c(cc5F)c(=O)c(C(=O)O)cn6C5CC5)CC4)nn3)cc2)cc(OC)c1OC
inactive: [1] 101% | [2] 92.5% | [3] 81.9% | [4] 85.9% | [5] 61.4% | [6] 17.3% | [7] 83.3% | [8] 87.1%

O=c1cc(-c2nccc3c2[nH]c2ccccc23)c2cc(Cl)ccc2o1
active: [3] 1.21% | [6] 8.73%
inactive: [1] 59.4% | [2] 36.1% | [4] 34.3% | [5] 27.2% | [7] 74.2% | [8] 29%

CCCNNC(=O)c1ccc(CNC(=O)/C=C/c2ccccc2)cc1
inactive: [2] 77.2% [2.5 µM] | [3] 31.8% [2.5 µM] | [4] 22.9% [2.5 µM] | [5] 30.6% [2.5 µM] | [7] 34.2% [2.5 µM] | [8] 47.1% [2.5 µM]
active: [1] 0.925% [2.5 µM] | [6] 1.27% [2.5 µM]

CCOC(=O)c1ccc2c(c1)c1c(C)c3cnccc3c(C)c1n2C
active: [1] -23.1% | [2] -54% | [3] -65.8% | [4] -7.3% | [5] -28.9% | [6] -85.2% | [7] -70.7% | [8] -7.02%

CN1CCN(c2ccc(Nc3ncc4[nH]c(=O)n(Cc5ccccc5N)c4n3)cc2)CC1
inactive: [1] 75.3% | [2] 97.8% | [3] 104% | [4] 95.3% | [5] 87.8% | [6] 91.5% | [7] 96.4% | [8] 101%

COC(=O)[C@@H](Cc1c[nH]c2ccccc12)NC[C@@H](O)CN1C(=O)/C(=C\c2cc(OC)c(OC)c(OC)c2)c2ccccc21
inactive: [1] 54.5% | [2] 68.4% | [3] 56.1% | [4] 77.3% | [5] 34.2% | [6] 66% | [7] 75.2% | [8] 60.4%

COc1cc2c(cc1OC)CC[N+](CCC[N+](C)(C)C)=C2
inactive: [1] 103% | [2] 92.8% | [3] 103% | [4] 113% | [5] 95.1% | [6] 95.2% | [7] 89.5% | [8] 103%

COC(CCP(=O)(c1ccccc1)c1ccccc1)(C(=O)c1ccccc1)c1ccccc1 (stereo not given)
inactive: [1] 47.6% | [2] 60.4% | [3] 71.4% | [4] 76% | [5] 35.1% | [6] 45.5% | [7] 72.7% | [8] 57.3%

CCOC(=O)C1=C(c2ccccc2)N=C2SC=C(c3cccc([N+](=O)[O-])c3)N2C1c1ccc(O)cc1 (stereo not given)
inactive: [1] 93.5% | [2] 95.1% | [3] 101% | [4] 97.6% | [5] 95.1% | [6] 100% | [7] 101% | [8] 99.7%

Cc1cccc(CN(Nc2ccccc2)c2ccccc2)n1
inactive: [1] 87.2% | [2] 111% | [3] 103% | [4] 107% | [5] 93.3% | [6] 95.5% | [7] 112% | [8] 110%

CN1CCN(Cc2ccc(NC(=O)c3cncc(C#Cc4c(N)ncc5ccccc45)c3)cc2C(F)(F)F)CC1
inactive: [2] 14.6%
active: [1] -64.5% | [3] -90.3% | [4] -71.3% | [5] -70.8% | [6] -96.5% | [7] -60.7% | [8] -65.2%

CCN=c1sc2c(n1NC(=O)c1cc3ccc1CCc1ccc(cc1)CC3)C(=O)c1ccccc1C2=O
active: [1] -19.8% | [2] -97.4% | [3] -97.1% | [4] -56.6% | [5] -63.1% | [6] -50.9% | [7] -37.9% | [8] -29.9%

CCOC(=O)c1cc(C(=O)c2cc(OC)cc(OC)c2)n2ncccc12
inactive: [1] 32.9% | [2] 18.4% | [4] 18.4% | [5] 24.8% | [6] 13.5% | [7] 66.7% | [8] 27.8%
active: [3] 1.18%

CCN1CCN(CCOc2ccc(CNc3ccc4nc(CCC5CCCCC5)[nH]c4c3)cc2)CC1
inactive: [2] 65.6% | [4] 22.1% | [6] 17.9% | [8] 47.1%
active: [1] -8.02% | [3] -17.8% | [5] 3.86% | [7] 4.19%

Cc1nc2cccc(NCc3ccc(C(=O)NO)cc3)c2c(=O)n1-c1ccccc1
active: [4] 7.22% | [6] -32.6%
inactive: [1] 17.5% | [2] 73.4% | [3] 27% | [5] 67.1% | [7] 86.3% | [8] 29.8%

O=C(Cn1cc(CSc2nc3ccccc3o2)nn1)Nc1ccc([N+](=O)[O-])cc1
inactive: [1] 87.9% | [2] 96.7% | [3] 99.1% | [4] 102% | [5] 96.8% | [6] 97.6% | [7] 110% | [8] 94.8%

CCC(=C(c1ccc(OCCN(CC)CC)cc1)c1ccc(OCCN(CC)CC)cc1)c1ccc(Cl)cc1
inactive: [2] 61.5%
active: [1] -55.4% | [3] -92% | [4] -75.5% | [5] -73.3% | [6] -87.7% | [7] -91% | [8] -82.2%

COC(=O)c1nc(-c2ccccc2)oc1S(=O)(=O)NCC(c1ccc(Cl)cc1)N1CCCCC1 (stereo not given)
inactive: [1] 52.1% | [2] 55.8% | [3] 72.1% | [4] 36.2% | [5] 34.7% | [6] 78% | [7] 117% | [8] 80.6%

Cc1c2cnccc2c(C)c2c1c1cc(C(=O)O)ccc1n2C
active: [1] -10.2% | [2] -1.22% | [3] 5.58% | [4] 7.21% | [5] 1.28% | [6] 2.6% | [7] 4.89% | [8] 5.47%
